In PubChem BioAssay (NCI):
The panel holds about 79,000 compounds, 15% with a hit somewhere; the sample as a whole holds those more often. Unmarked numbers belong to inactive results. Calls of active or inactive are those of the source. Cut-off read from the data, not from the text of the source: active = growth inhibition above about 70%; inactive = the rest.

Key:
[1] = NCI Yeast Anticancer Drug Screen. Data for the rad50 strain (AID 155);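 note: 0% = growth of vehicle-only cultures of the same strain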; details: S. cerevisiae rad50 strain growth inhibition, hits give high values
In short: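 Yeast carrying a defined DNA repair defect were exposed to test compounds, and growth was compared with vehicle-treated controls to give percent inhibition.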

[2] = NCI Yeast Anticancer Drug Screen. Data for the mec2-1 strain (AID 157); details: S. cerevisiae mec2-1 strain, hits give high values
In short: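 Test agents were screened against the mec2-1 yeast strain, with defined DNA repair or cell cycle alteration. Growth was scored as inhibition against vehicle-only controls.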

[3] = NCI Yeast Anticancer Drug Screen. Data for the sgs1 mgt1 strain (AID 161);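 note: 0% = growth of cultures given vehicle only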; details: S. cerevisiae sgs1 mgt1 strain, hits give high values
In short: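 Test agents were incubated with a DNA-repair-mutant yeast strain. Growth was then read and compared against vehicle-treated controls.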

[4] = NCI Yeast Anticancer Drug Screen. Data for the cln2 rad14 strain (AID 165);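 note: 0% = growth equal to vehicle treated cultures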; details: S. cerevisiae cln2 rad14 strain, hits give high values
In short: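 Growth of compound-exposed yeast (cln2 rad14 genotype) measured and expressed as inhibition relative to vehicle.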

[5] = NCI Yeast Anticancer Drug Screen. Data for the bub3 strain (AID 167); details: S. cerevisiae bub3 mutant strain, hits give high values
In short: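 Compounds were applied to a genetically altered yeast strain carrying a cell-cycle control defect. Growth inhibition was scored against vehicle-treated controls.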

[6] = NCI Yeast Anticancer Drug Screen. Data for the mlh1 rad18 strain (AID 175); details: S. cerevisiae mlh1 rad18 strain growth inhibition, hits give high values
In short: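 In this whole-cell yeast screen, a strain with altered DNA damage repair is challenged with compound, and its growth is measured against matched vehicle-treated controls.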

[7] = at 5.0 µM (retest, dose inferred, filed as 0.5)
[8] = at 50.0 µM (retest, dose inferred, filed as 5.0)

## O=C(NCCCN1CC2CCCC2C1)C(C1CCCCC1)C1CCCCC1 (stereo not given)
[1]; [7]
  growth inhibition: -5%
[1]; [8]
  growth inhibition: 94% (active)
[1]; at 50.0 µM
  growth inhibition: 99.6% (active)
[2]; [7]
  growth inhibition: -12%
[2]; [8]
  growth inhibition: 76% (active)
[2]; at 50.0 µM
  growth inhibition: 99.5% (active)
[3]; [7]
  growth inhibition: -9%
[3]; [8]
  growth inhibition: 92% (active)
[3]; at 50.0 µM
  growth inhibition: 99.5% (active)
[4]; [7]
  growth inhibition: 0%
[4]; [8]
  growth inhibition: 98% (active)
[4]; at 50.0 µM
  growth inhibition: 99.2% (active)
[5]; [7]
  growth inhibition: -22%
[5]; [8]
  growth inhibition: 99% (active)
[5]; at 50.0 µM
  growth inhibition: 99.5% (active)
[6]; [7]
  growth inhibition: -3%
[6]; [8]
  growth inhibition: 96% (active)
[6]; at 50.0 µM
  growth inhibition: 99.5% (active)

## C=C1C(=O)OC2/C=C(\C(=O)O)CC/C=C(\C)CC(OC(=O)/C=C(\C)CC)C12 (stereo not given)
[1]; [7]
  growth inhibition: -1%
[1]; [8]
  growth inhibition: 79% (active)
[1]; at 50.0 µM
  growth inhibition: 94% (active)
[2]; [7]
  growth inhibition: -5%
[2]; [8]
  growth inhibition: 79% (active)
[2]; at 50.0 µM
  growth inhibition: 68.2%
[3]; [7]
  growth inhibition: -1%
[3]; [8]
  growth inhibition: 79% (active)
[3]; at 50.0 µM
  growth inhibition: 77.1% (active)
[4]; [7]
  growth inhibition: -19%
[4]; [8]
  growth inhibition: 69%
[4]; at 50.0 µM
  growth inhibition: 69.8%
[5]; [7]
  growth inhibition: -7%
[5]; [8]
  growth inhibition: 84% (active)
[5]; at 50.0 µM
  growth inhibition: 84.2% (active)
[6]; [7]
  growth inhibition: -4%
[6]; [8]
  growth inhibition: 93% (active)
[6]; at 50.0 µM
  growth inhibition: 77.1% (active)

## COc1ccc(C(=O)Nc2ccccc2OC)cc1
[1]; [7]
  growth inhibition: 5%
[1]; [8]
  growth inhibition: 8%
[1]; at 50.0 µM
  growth inhibition: 3.45%
[2]; [7]
  growth inhibition: -13%
[2]; [8]
  growth inhibition: -29%
[2]; at 50.0 µM
  growth inhibition: 12.2%
[3]; [7]
  growth inhibition: 4%
[3]; [8]
  growth inhibition: 10%
[3]; at 50.0 µM
  growth inhibition: 15.1%
[4]; [7]
  growth inhibition: 6%
[4]; [8]
  growth inhibition: 17%
[4]; at 50.0 µM
  growth inhibition: 19.1%
[5]; [7]
  growth inhibition: 6%
[5]; [8]
  growth inhibition: 20%
[5]; at 50.0 µM
  growth inhibition: 10.7%
[6]; [7]
  growth inhibition: 18%
[6]; [8]
  growth inhibition: 23%
[6]; at 50.0 µM
  growth inhibition: 9.5%

## C=C(C)C1CC/C(C)=C/CCC2(C)OC2CC/C(CO)=C\C1O (stereo not given)
[1]; [7]
  growth inhibition: 52%
[1]; [8]
  growth inhibition: 89% (active)
[1]; at 50.0 µM
  growth inhibition: 91.1% (active)
[2]; [7]
  growth inhibition: 80% (active)
[2]; [8]
  growth inhibition: 96% (active)
[2]; at 50.0 µM
  growth inhibition: 93% (active)
[3]; [7]
  growth inhibition: 41%
[3]; [8]
  growth inhibition: 95% (active)
[3]; at 50.0 µM
  growth inhibition: 93% (active)
[4]; [7]
  growth inhibition: 48%
[4]; [8]
  growth inhibition: 85% (active)
[4]; at 50.0 µM
  growth inhibition: 91.7% (active)
[5]; [7]
  growth inhibition: 90% (active)
[5]; [8]
  growth inhibition: 94% (active)
[5]; at 50.0 µM
  growth inhibition: 91.8% (active)
[6]; [7]
  growth inhibition: 87% (active)
[6]; [8]
  growth inhibition: 96% (active)
[6]; at 50.0 µM
  growth inhibition: 91.5% (active)

## COc1ccc(I)c(C=NC2CCCCC2)c1C
[1]; [7]
  growth inhibition: 41%
[1]; [8]
  growth inhibition: 94% (active)
[1]; at 50.0 µM
  growth inhibition: 97.2% (active)
[2]; [7]
  growth inhibition: 16%
[2]; [8]
  growth inhibition: 82% (active)
[2]; at 50.0 µM
  growth inhibition: 91.5% (active)
[3]; [7]
  growth inhibition: 41%
[3]; [8]
  growth inhibition: 92% (active)
[3]; at 50.0 µM
  growth inhibition: 99% (active)
[4]; [7]
  growth inhibition: 1%
[4]; [8]
  growth inhibition: 88% (active)
[4]; at 50.0 µM
  growth inhibition: 41.8%
[5]; [7]
  growth inhibition: 35%
[5]; [8]
  growth inhibition: 94% (active)
[5]; at 50.0 µM
  growth inhibition: 89.4% (active)
[6]; [7]
  growth inhibition: 27%
[6]; [8]
  growth inhibition: 93% (active)
[6]; at 50.0 µM
  growth inhibition: 94.7% (active)

## Clc1ccc(COC(CN2CCOCC2)c2ccccc2)c(Cl)c1 (stereo not given)
[1]; [7]
  growth inhibition: 2%
[1]; [8]
  growth inhibition: 89% (active)
[1]; at 50.0 µM
  growth inhibition: 94.8% (active)
[2]; [7]
  growth inhibition: 8%
[2]; [8]
  growth inhibition: 92% (active)
[2]; at 50.0 µM
  growth inhibition: 96.2% (active)
[3]; [7]
  growth inhibition: 19%
[3]; [8]
  growth inhibition: 98% (active)
[3]; at 50.0 µM
  growth inhibition: 96% (active)
[4]; [7]
  growth inhibition: 11%
[4]; [8]
  growth inhibition: 83% (active)
[4]; at 50.0 µM
  growth inhibition: 98.2% (active)
[5]; [7]
  growth inhibition: 23%
[5]; [8]
  growth inhibition: 95% (active)
[5]; at 50.0 µM
  growth inhibition: 94.9% (active)
[6]; [7]
  growth inhibition: 11%
[6]; [8]
  growth inhibition: 87% (active)
[6]; at 50.0 µM
  growth inhibition: 97.6% (active)

## Cc1ccc(S(=O)(=O)NC2(C=O)CCC(C(C)(C)C)CC2)cc1 (stereo not given)
[1]; [7]
  growth inhibition: 15%
[1]; [8]
  growth inhibition: 86% (active)
[1]; at 50.0 µM
  growth inhibition: 77.7% (active)
[2]; [7]
  growth inhibition: 20%
[2]; [8]
  growth inhibition: 88% (active)
[2]; at 50.0 µM
  growth inhibition: 68.4%
[3]; [7]
  growth inhibition: 25%
[3]; [8]
  growth inhibition: 84% (active)
[3]; at 50.0 µM
  growth inhibition: 82% (active)
[4]; [7]
  growth inhibition: 20%
[4]; [8]
  growth inhibition: 92% (active)
[4]; at 50.0 µM
  growth inhibition: 77.5% (active)
[5]; [7]
  growth inhibition: 19%
[5]; [8]
  growth inhibition: 88% (active)
[5]; at 50.0 µM
  growth inhibition: 84.7% (active)
[6]; [7]
  growth inhibition: 37%
[6]; [8]
  growth inhibition: 95% (active)
[6]; at 50.0 µM
  growth inhibition: 81% (active)

## CS(=O)(=O)C(=Cc1ccccc1Cl)S(C)(=O)=O
[1]; [7]
  growth inhibition: 30%
[1]; [8]
  growth inhibition: 57%
[1]; at 50.0 µM
  growth inhibition: -12.7%
[2]; [7]
  growth inhibition: 20%
[2]; [8]
  growth inhibition: 29%
[2]; at 50.0 µM
  growth inhibition: -1.65%
[3]; [7]
  growth inhibition: 11%
[3]; [8]
  growth inhibition: 7%
[3]; at 50.0 µM
  growth inhibition: 4.05%
[4]; [7]
  growth inhibition: 2%
[4]; [8]
  growth inhibition: 13%
[4]; at 50.0 µM
  growth inhibition: 12.1%
[5]; [7]
  growth inhibition: 0%
[5]; [8]
  growth inhibition: 6%
[5]; at 50.0 µM
  growth inhibition: 5%
[6]; [7]
  growth inhibition: 38%
[6]; [8]
  growth inhibition: 62%
[6]; at 50.0 µM
  growth inhibition: -28.1%

## CCOC(=O)C(CC(=O)O)=C(c1ccccc1)c1ccccc1
[1]; [7]
  growth inhibition: -10%
[1]; [8]
  growth inhibition: -7%
[1]; at 50.0 µM
  growth inhibition: 17.5%
[2]; [7]
  growth inhibition: -5%
[2]; [8]
  growth inhibition: -8%
[2]; at 50.0 µM
  growth inhibition: 18.5%
[3]; [7]
  growth inhibition: 3%
[3]; [8]
  growth inhibition: 14%
[3]; at 50.0 µM
  growth inhibition: 7.9%
[4]; [7]
  growth inhibition: -31%
[4]; [8]
  growth inhibition: 4%
[4]; at 50.0 µM
  growth inhibition: 79.7% (active)
[5]; [7]
  growth inhibition: 11%
[5]; [8]
  growth inhibition: 0%
[5]; at 50.0 µM
  growth inhibition: 25.1%
[6]; [7]
  growth inhibition: -10%
[6]; [8]
  growth inhibition: 7%
[6]; at 50.0 µM
  growth inhibition: -7.95%

## Cc1nc2c(Cl)cccc2c2ccccc12
[1]; [7]
  growth inhibition: 14%
[1]; [8]
  growth inhibition: 94% (active)
[1]; at 50.0 µM
  growth inhibition: 94.2% (active)
[2]; [7]
  growth inhibition: 4%
[2]; [8]
  growth inhibition: 93% (active)
[2]; at 50.0 µM
  growth inhibition: 85.7% (active)
[3]; [7]
  growth inhibition: 5%
[3]; [8]
  growth inhibition: 95% (active)
[3]; at 50.0 µM
  growth inhibition: 87.5% (active)
[4]; [7]
  growth inhibition: -10%
[4]; [8]
  growth inhibition: 95% (active)
[4]; at 50.0 µM
  growth inhibition: 88% (active)
[5]; [7]
  growth inhibition: -1%
[5]; [8]
  growth inhibition: 95% (active)
[5]; at 50.0 µM
  growth inhibition: 93.4% (active)
[6]; [7]
  growth inhibition: 18%
[6]; [8]
  growth inhibition: 98% (active)
[6]; at 50.0 µM
  growth inhibition: 94.5% (active)
